Bioassay records as filed in PubChem.
This is a sample that favours compounds with a hit; in the whole collection about 6% have one here.
D1 antag: blocks dopamine activation of the human D1 receptor. HEK293 TREx D1 cells, calcium flux, dopamine EC80; active compounds read low. activity change, negative = inhibition, % at 10 µM. 360,000 tested, 3.2% active. AID 504652; in the data active = activity change below about -30%; also: % is scaled to controls: 0 for no effect and ±100 for the full control effect
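After overnight tetracycline induction at 30 C, force-coupled D1 HEK293 cells took up a no-wash calcium dye at room temperature. Compounds were added and monitored 180 s, and the response to EC80 dopamine was then recorded.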
D1 PAM: potentiators of human D1 dopamine receptor; potentiation, % at 10 µM; AID 504651; HEK293 TREx D1 cells, calcium flux, dopamine EC20 potentiation; 360,000 tested, 0.036% active; in the data active = potentiation above about 30%; also: 0% is about no effect
DRD3 agonist: agonists of human D3 dopamine receptor; P35462; D3R DiscoveRx beta-arrestin cells, luminescence, 90 min; max activation, %; 410,000 tested, 0.58% active; AID 652048; in the data active = max activation above about 30%; also: 0% is about no effect
Target sequence (P35462 whole entry, looked up): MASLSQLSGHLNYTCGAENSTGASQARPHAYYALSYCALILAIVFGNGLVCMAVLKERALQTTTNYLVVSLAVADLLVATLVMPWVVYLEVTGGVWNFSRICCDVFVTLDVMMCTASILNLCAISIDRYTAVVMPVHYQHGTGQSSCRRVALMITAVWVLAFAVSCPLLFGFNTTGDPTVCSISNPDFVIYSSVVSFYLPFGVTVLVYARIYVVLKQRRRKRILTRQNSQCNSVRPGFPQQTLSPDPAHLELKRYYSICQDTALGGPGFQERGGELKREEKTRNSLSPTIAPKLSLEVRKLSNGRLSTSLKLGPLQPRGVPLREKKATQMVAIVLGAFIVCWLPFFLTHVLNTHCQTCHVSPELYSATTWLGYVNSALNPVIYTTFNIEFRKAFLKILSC
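Agonist mode: compounds and dopamine controls were applied to plated cells for 90 min at 37 degrees C after an overnight attachment at 1500 cells/well. Luminescent read-out followed 30 - 60 minutes at room temperature with DiscoveRx detection reagent.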
D1 agonist: activates the human D1 dopamine receptor. P21728. HEK293 T-REx D1 cells, calcium flux, agonist mode. activation, % at 2 µM. 360,000 tested, 1% active; in the data active = activation above about 30%; also: 0% is about no effect
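Inducible HEK293 T-REx D1 cells, force-coupled to calcium signalling, were plated at 4000 cells/well with tetracycline and held overnight at 30 C. After no-wash calcium dye loading, compound-evoked calcium rise over 180 s flagged agonists.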
DRD3 antagonist: blocks the human D3 dopamine receptor; D3R cells, DiscoveRx beta-arrestin luminescence, antagonist mode; active compounds read low; max response, negative = inhibition, %; 360,000 tested, 2.5% active; AID 652054; in the data active = max response below about -50%; inconclusive = no clear call, values can overlap the other calls; also: % is scaled to controls: 0 for no effect and ±100 for the full control effect
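Cells expressing the human receptor were seeded at 1500 cells/well, incubated overnight at 37 degrees C in 5% CO2, then exposed to library compounds with dopamine controls for 90 minutes at 37 degrees C before luminescent detection.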
Chronic BCR inh: inhibitors of chronic active B-cell receptor signaling; 340,000 tested, 0.05% active; ABC-DLBCL IkBa-CBG/CBR reporter, luminescence ratio, 4 h; Potency, µM (series often up to 46.1 µM), without a hit: at the top dose activity change, negative = inhibition, hits mostly inhibitors; AID 493014; active = well fitted inhibition curve with a large enough effect in the signal ratio, with a control signal flat, not every such curve was filed as active; inconclusive = small, poorly fitted or top-dose-only effect, or effect the other way, or a change in a side signal; the % refers to the signal ratio;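 also: potency is read from the fitted curve at half-maximal effect; plate controls were basal doxycycline-induced cells for no effect and cells given 10 µM MG132 for full effect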
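Compounds up to 46 uM were incubated four hours with TMD8 cells whose green CBG68 luciferase is fused to IkappaBalpha; red CBR luminescence normalised the signal, and concentration-effect curves were fitted to fusion, red and ratio data.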
The depositor's hits bear a star; ? = inconclusive; / = no result given; ! = not active in a repeat.

SMILES | D1 antag | D1 PAM | DRD3 agonist | D1 agonist | DRD3 antagonist | Chronic BCR inh
COc1cc(NS(=O)(=O)c2ccc(C(=O)O)cc2)c2nc(C)ccc2c1 | 19.5 | 10.6 | / | 1.3 | / | /
COc1cccc(-c2nc(CSCC(=O)NCCc3ccc(Cl)cc3)c(C)o2)c1 | -35.9* | 3.5 | 0.9 | 48.0* | / | /
O=C(Nc1ccc(Cl)cn1)c1ccc2nccnc2c1 | -3.3 | 0.0 | 1.9 | 2.8 | 4.8 | ?
COc1cccc2cc(-c3nnc(Nc4ccccc4C)s3)c(=O)oc12 | 16.3 | -1.0 | 2.8 | 5.5 | / | ?
CC1CN(C(=O)CCC(=O)NCCCN2CCN(Cc3ccccc3)CC2)c2cc(Cl)ccc2O1 (centres undefined) | 4.2 | -1.5 | -1.6 | 6.1 | -89.9* | -8.2%
Cc1ccccc1NC(=O)CSc1nc(-c2cccs2)nc2cc(=O)[nH]n12 | -36.7* | 7.5 | 6.7 | 2.4 | / | 10.4%
COc1ccccc1N/C(N)=N/c1nc(C)cc(C)n1 | -33.7* | -12.7 | 0.1 | 3.0 | 8.6 | -2.7%
Cc1ccccc1S(=O)Cc1ccc(C(=O)N2CCN(c3cccc(C)c3C)CC2)o1 (centres undefined) | -10.7 | -1.0 | 7.8 | 0.1 | / | /
COc1ccc(/C=C(/NC(=O)c2ccco2)C(=O)N2CCCCCC2)cc1OC | 29.3 | -1.9 | 1.9 | 35.8* | 17.6 | -3.1%
O=C(CSc1nc(=O)n(Cc2ccco2)c2c1CCC2)NCc1ccc(Cl)cc1 | / | 7.9 | -4.9 | 0.8 | / | -4.6%
COc1ccc(-c2nc3ccccc3o2)cc1NC(=O)c1cccc2c(Cl)cccc12 | 5.3 | -2.2 | 2.6 | 2.2 | / | /
CCc1cccc(-n2nnc(S(=O)(=O)c3ccc(OC)cc3)c2C)c1 | 3.7 | -2.0 | 5.9 | 24.0 | / | /
COc1ccccc1N1CCN(C(=O)c2c(C)oc3ncn(C)c(=O)c23)CC1 | -35.3* | -6.4 | -0.9 | 1.2 | / | /
Cc1cc(OCC(=O)Nc2ccc(S(=O)(=O)N3CCN(C)CC3)cc2)ccc1Br | -71.8* | -1.0 | -1.9 | 32.7* | -14.1 | -8.1%
Cn1c(=O)c2c(nc(SCC(=O)NCC3CCCO3)n2C)n(C)c1=O (centres undefined) | -7.4 | -2.6 | 15.3 | 1.3 | 19.9 | 20.3%
CCOC(=O)c1ccc(CN(Cc2ccc(Cl)cc2Cl)S(=O)(=O)c2cccc(Cl)c2)cc1 | 2.2 | -2.5 | -4.2 | 6.8 | / | 14.7%
COc1ccc(-n2cc(C(=O)c3cc(Cl)ccc3O)cc(C#N)c2=O)cc1 | -34.6* | -10.2 | -11.3 | 19.7 | -21.9 | ?
CCc1nc2ccc(C(=O)N(C)Cc3ccco3)cn2c1N(C)CCCc1ccccc1 | / | / | -9.6 | / | 16.7 | /
Cc1cccc(COC[C@H](CC(C)C)N2CCN(C(=O)c3ccc(C(F)(F)F)cc3)CCC2=O)c1 | / | / | -2.7 | / | 30.2 | /
O=C(Nc1ccc2nc(SCCOc3ccccc3)sc2c1)c1ccc2c(c1)OCO2 | -2.0 | -1.8 | -7.0 | 1.6 | / | /
O=C(NCc1ccccc1)c1c(Cl)nc(Cl)c(Cl)c1Cl | -42.5* | -10.2 | -1.4 | 0.4 | ? | ?
Clc1ccc(C(c2ccccc2Cl)C(Cl)Cl)cc1 (centres undefined) | 5.6 | -2.9 | 6.7 | 15.7 | -14.3 | ?
O=C(NCc1ccccn1)c1ccc2c(=O)n(CCc3ccccc3)c(=O)[nH]c2c1 | -53.6* | -10.3 | -1.7 | 8.8 | 31.5 | 4.8%
c1ccc(-c2oc3ncnc(NCCCN4CCOCC4)c3c2-c2ccccc2)cc1 | 0.3 | 1.6 | -1.6 | 2.9 | -64.8* | ?
Cc1ccc(C)c(NC(=S)NCc2ccccc2)c1 | -36.3* | -7.6 | -8.2 | 1.8 | -0.9 | -0.2%
SMILES | D1 antag | D1 PAM | DRD3 agonist | D1 agonist | DRD3 antagonist | Chronic BCR inh
Cc1ccc([N+](=O)[O-])c(OCCN2CCc3ccccc3C2)c1 | -52.0* | -22.1 | 15.3 | 2.4 | -59.6* | -0.3%
CCCCCC(=O)N1C[C@@H](n2cc(C3CC3)nn2)[C@H](O)C[C@@H]1c1ccc(C)cc1 | / | / | 0.3 | / | 5.6 | /
COc1ccc(C(CCN2CCCC2)c2c(OC)cc(OC)c3c(-c4ccccc4)cc(=O)oc23)cc1 (centres undefined) | -8.5 | -10.6 | -16.4 | 14.5 | 11.5 | -5.7%
Cc1ccc(NC(=O)COC(=O)C(NS(=O)(=O)c2ccc(Cl)cc2)C(C)O)cc1 (centres undefined) | -26.9 | -3.4 | 2.5 | 7.3 | -12.6 | -7.4%
N#CC1=C(S)N=C(N)C(c2nc(-c3ccccc3)cs2)C12CCCCC2 (centres undefined) | -6.3 | 2.9 | -7.0 | 3.3 | -19.8 | ?
CCCCNC(=O)C1CCN(C/C(C)=C/c2ccccc2)CC1 | -1.0 | -3.0 | -12.6 | 7.2 | -65.6* | 3.5%
O=C(Nc1ccc2c(c1)[C@H]1C[C@@H](CC(=O)N3CCOCC3)O[C@@H](CO)[C@H]1O2)C1CCOCC1 | / | / | -2.1 | / | 1.1 | /
Cc1cc(C)cc(NC(=O)N2CCC(C(N)=O)(N3CCCCC3)CC2)c1 | -7.8 | -1.4 | 0.9 | 1.6 | / | /
COCCN(CC(=O)NCC1CCCO1)C(=O)CCC(=O)Nc1cc(C)ccn1 (centres undefined) | -37.1* | -3.5 | 1.3 | 2.1 | 5.4 | ?
CCN(CC)S(=O)(=O)c1ccc(N2CCN(CCO)CC2)nc1 | -70.9* | -6.7 | 2.3 | 2.3 | 4.4 | -0.3%
COc1ccccc1S(=O)(=O)c1ccccc1[N+](=O)[O-] | -2.8 | 0.4 | -10.8 | 3.6 | -11.6 | 0.7%
Cc1ccc(C)c(N2CCN(CCCNC(=O)c3cnn(-c4ccc(F)cc4)c3C3CCN(C(=O)OC(C)(C)C)CC3)CC2)c1 | -32.1* | -4.4 | -18.7 | 4.1 | / | /
COc1ccc(NC(=O)C(=O)N/N=C(\C)CC(=O)Nc2ccccn2)c(OC)c1 | 0.6 | 2.5 | -2.9 | 2.4 | 14.3 | ?
COC(=O)c1ccc(COC(=O)C(NC(=O)Cc2ccccc2)C(C)C)cc1 (centres undefined) | -32.4* | 2.0 | -0.4 | 5.9 | -6.8 | -2.6%
CCOC(=O)C1CCN(Cc2ccc(Cl)c(Cl)c2)CC1 | 0.2 | 0.8 | -37.7 | 2.6 | -85.0* | ?
COc1ccc(CN2CCN(c3cc(C)nc4c5c(C)cc(C)nc5nn34)CC2)cc1F | -38.3* | -2.7 | -4.2 | 1.0 | -7.6 | -1.9%
CN(C)C(=O)c1cccc(-c2cc(NC=O)c3ncc(-c4ccc(F)cc4)n3c2)c1 | / | / | -8.6 | / | 0.0 | /
O=C(CSc1nnc(CNC(=O)c2ccccc2)o1)Nc1ccc2c(c1)OCO2 | 8.2 | 0.8 | -7.7 | 0.3 | -16.6 | -3.8%
CC(C)(C)NC(=O)C(OC(=O)c1ccco1)c1ccccc1F (centres undefined) | -37.7* | -3.0 | 1.5 | -0.7 | 18.0 | 0.4%
C/C(=C\c1ccccc1)CN1CCC(C(=O)N2CCC(C)CC2)CC1 | -8.4 | -11.7 | -11.2 | 1.3 | -26.5 | -20.1%
